Columns and labels:
Assay in all cases: log2 ratio of Biotin-Ahx-Ub-VS probe labelling (fragment/DMSO); higher = less target engagement (more negative = stronger competition), active = hit call of the paper (q ≤ 0.05, log2 ratio ≤ -1)
Conditions in all cases: compound concentration: 200 uM; treatment time: 3 h
USP9X = USP9X (UniProt Q93008)
How it was run: (§1)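 Fragment (200 µM) or vehicle was incubated for 3 h with triplicate HEK293T lysate samples of 495 µg, which were then treated with Biotin-Ahx-Ub-VS at 0.5 µM final for 1 h. Labelled DUBs were enriched on NeutrAvidin, digested with LysC and trypsin, and analysed by diaPASEF LC-MS/MS. Values are average log2 fragment/vehicle ratios from an unpaired t-test on global-median-normalised Spectronaut label-free quantities, using proteins with ≥2 unique peptides.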

UniProt O00487 = molecular target: UniProt O00487
How it was run: as §1

UniProt O00507 = molecular target: UniProt O00507
How it was run: as §1

UniProt P51784 = molecular target: UniProt P51784
How it was run: as §1

UniProt Q5T2D3 = molecular target: T1, UniProt Q5T2D3
T1 sequence (whole entry): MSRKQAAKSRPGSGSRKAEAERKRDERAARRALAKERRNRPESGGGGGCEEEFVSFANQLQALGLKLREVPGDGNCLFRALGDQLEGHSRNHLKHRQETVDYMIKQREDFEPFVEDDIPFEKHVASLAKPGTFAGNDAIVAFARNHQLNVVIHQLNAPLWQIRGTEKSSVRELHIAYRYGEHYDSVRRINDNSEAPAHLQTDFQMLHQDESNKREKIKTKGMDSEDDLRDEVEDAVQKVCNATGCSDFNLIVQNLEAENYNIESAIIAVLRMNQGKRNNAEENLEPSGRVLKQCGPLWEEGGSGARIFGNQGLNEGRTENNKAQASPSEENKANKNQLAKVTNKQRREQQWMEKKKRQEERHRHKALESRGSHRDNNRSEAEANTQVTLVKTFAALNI
How it was run: as §1

UniProt Q8TE49 = molecular target: T2, UniProt Q8TE49
T2 sequence (whole entry): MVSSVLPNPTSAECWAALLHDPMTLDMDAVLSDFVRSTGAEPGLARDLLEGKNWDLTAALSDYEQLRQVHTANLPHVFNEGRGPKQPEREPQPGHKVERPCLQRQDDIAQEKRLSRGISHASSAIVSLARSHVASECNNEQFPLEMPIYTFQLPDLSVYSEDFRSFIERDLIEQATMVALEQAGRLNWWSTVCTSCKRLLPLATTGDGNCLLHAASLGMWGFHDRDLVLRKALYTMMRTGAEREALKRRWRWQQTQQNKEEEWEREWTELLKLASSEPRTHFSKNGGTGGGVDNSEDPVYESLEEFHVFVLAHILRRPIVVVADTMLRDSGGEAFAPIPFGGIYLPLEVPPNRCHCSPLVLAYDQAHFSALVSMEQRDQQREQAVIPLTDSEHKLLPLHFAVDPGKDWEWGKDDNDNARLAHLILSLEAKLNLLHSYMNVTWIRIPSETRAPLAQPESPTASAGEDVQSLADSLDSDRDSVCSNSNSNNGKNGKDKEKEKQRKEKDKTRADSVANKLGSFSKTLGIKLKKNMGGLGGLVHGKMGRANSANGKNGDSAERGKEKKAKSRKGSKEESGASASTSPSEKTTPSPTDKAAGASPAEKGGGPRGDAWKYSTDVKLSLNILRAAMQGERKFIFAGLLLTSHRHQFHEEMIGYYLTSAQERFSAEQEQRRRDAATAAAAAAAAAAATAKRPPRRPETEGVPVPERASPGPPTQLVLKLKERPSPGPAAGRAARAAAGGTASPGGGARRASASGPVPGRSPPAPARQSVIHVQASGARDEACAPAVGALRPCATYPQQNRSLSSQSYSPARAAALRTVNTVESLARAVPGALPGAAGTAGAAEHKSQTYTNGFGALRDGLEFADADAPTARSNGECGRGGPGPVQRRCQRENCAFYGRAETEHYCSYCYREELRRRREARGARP
How it was run: as §1

UniProt Q9P2H5 = molecular target: T3, UniProt Q9P2H5
T3 sequence (whole entry): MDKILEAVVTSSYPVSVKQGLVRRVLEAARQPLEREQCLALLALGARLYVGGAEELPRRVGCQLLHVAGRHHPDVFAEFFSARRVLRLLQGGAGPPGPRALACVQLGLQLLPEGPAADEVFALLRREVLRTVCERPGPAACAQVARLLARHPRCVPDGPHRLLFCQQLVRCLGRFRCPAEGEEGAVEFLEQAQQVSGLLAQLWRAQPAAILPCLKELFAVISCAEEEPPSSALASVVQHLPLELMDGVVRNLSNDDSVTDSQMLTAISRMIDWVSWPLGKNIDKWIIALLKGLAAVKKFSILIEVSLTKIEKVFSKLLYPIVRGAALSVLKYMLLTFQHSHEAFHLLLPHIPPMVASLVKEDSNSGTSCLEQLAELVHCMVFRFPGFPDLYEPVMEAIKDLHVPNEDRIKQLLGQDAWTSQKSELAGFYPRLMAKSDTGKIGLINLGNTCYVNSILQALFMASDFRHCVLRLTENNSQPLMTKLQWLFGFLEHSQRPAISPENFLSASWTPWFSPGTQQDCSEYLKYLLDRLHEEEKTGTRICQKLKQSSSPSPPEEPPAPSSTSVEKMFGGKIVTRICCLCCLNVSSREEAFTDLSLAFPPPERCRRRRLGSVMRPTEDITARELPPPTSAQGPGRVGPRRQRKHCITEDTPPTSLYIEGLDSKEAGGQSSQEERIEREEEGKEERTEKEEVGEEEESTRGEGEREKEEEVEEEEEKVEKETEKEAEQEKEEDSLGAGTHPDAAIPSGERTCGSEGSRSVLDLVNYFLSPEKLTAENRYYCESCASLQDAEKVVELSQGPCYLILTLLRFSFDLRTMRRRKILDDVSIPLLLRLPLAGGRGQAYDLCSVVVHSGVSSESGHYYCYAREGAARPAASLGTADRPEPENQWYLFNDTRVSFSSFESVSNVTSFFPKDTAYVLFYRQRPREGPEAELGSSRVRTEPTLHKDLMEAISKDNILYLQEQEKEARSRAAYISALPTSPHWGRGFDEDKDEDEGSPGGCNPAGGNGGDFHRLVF
How it was run: as §1

UniProt Q9UGI0 = molecular target: T4, UniProt Q9UGI0
T4 sequence (whole entry): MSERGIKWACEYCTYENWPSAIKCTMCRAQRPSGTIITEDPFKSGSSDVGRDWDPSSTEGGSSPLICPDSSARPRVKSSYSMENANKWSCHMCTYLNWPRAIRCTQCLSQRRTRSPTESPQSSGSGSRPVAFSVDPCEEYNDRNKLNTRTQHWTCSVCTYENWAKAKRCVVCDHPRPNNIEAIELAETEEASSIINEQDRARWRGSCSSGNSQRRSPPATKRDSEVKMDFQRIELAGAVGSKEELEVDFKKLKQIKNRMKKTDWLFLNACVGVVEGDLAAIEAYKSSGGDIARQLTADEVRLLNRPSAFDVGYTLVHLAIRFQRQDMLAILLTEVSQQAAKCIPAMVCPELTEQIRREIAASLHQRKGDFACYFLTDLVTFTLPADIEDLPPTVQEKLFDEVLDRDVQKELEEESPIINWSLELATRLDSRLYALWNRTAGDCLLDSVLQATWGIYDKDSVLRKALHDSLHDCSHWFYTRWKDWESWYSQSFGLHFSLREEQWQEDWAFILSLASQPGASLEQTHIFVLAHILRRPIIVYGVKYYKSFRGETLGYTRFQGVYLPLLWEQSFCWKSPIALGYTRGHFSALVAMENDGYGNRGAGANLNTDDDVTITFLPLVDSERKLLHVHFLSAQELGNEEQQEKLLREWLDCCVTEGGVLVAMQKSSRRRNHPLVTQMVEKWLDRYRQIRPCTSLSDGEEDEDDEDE
How it was run: as §1

YOD1 = molecular target: T5, YOD1 (UniProt Q5VVQ6)
T5 sequence (whole entry): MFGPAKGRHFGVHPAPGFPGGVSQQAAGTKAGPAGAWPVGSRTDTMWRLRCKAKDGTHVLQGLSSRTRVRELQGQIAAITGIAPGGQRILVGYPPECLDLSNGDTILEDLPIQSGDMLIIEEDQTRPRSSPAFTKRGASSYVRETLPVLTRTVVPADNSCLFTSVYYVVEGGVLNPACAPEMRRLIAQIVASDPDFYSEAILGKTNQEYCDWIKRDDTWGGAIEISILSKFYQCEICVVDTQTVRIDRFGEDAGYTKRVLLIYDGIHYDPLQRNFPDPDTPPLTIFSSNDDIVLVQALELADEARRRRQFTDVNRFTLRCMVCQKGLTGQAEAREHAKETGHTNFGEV
How it was run: as §1

Measured: log2 ratio of Biotin-Ahx-Ub-VS probe labelling

UniProt O00507, sequence (O00507 whole entry): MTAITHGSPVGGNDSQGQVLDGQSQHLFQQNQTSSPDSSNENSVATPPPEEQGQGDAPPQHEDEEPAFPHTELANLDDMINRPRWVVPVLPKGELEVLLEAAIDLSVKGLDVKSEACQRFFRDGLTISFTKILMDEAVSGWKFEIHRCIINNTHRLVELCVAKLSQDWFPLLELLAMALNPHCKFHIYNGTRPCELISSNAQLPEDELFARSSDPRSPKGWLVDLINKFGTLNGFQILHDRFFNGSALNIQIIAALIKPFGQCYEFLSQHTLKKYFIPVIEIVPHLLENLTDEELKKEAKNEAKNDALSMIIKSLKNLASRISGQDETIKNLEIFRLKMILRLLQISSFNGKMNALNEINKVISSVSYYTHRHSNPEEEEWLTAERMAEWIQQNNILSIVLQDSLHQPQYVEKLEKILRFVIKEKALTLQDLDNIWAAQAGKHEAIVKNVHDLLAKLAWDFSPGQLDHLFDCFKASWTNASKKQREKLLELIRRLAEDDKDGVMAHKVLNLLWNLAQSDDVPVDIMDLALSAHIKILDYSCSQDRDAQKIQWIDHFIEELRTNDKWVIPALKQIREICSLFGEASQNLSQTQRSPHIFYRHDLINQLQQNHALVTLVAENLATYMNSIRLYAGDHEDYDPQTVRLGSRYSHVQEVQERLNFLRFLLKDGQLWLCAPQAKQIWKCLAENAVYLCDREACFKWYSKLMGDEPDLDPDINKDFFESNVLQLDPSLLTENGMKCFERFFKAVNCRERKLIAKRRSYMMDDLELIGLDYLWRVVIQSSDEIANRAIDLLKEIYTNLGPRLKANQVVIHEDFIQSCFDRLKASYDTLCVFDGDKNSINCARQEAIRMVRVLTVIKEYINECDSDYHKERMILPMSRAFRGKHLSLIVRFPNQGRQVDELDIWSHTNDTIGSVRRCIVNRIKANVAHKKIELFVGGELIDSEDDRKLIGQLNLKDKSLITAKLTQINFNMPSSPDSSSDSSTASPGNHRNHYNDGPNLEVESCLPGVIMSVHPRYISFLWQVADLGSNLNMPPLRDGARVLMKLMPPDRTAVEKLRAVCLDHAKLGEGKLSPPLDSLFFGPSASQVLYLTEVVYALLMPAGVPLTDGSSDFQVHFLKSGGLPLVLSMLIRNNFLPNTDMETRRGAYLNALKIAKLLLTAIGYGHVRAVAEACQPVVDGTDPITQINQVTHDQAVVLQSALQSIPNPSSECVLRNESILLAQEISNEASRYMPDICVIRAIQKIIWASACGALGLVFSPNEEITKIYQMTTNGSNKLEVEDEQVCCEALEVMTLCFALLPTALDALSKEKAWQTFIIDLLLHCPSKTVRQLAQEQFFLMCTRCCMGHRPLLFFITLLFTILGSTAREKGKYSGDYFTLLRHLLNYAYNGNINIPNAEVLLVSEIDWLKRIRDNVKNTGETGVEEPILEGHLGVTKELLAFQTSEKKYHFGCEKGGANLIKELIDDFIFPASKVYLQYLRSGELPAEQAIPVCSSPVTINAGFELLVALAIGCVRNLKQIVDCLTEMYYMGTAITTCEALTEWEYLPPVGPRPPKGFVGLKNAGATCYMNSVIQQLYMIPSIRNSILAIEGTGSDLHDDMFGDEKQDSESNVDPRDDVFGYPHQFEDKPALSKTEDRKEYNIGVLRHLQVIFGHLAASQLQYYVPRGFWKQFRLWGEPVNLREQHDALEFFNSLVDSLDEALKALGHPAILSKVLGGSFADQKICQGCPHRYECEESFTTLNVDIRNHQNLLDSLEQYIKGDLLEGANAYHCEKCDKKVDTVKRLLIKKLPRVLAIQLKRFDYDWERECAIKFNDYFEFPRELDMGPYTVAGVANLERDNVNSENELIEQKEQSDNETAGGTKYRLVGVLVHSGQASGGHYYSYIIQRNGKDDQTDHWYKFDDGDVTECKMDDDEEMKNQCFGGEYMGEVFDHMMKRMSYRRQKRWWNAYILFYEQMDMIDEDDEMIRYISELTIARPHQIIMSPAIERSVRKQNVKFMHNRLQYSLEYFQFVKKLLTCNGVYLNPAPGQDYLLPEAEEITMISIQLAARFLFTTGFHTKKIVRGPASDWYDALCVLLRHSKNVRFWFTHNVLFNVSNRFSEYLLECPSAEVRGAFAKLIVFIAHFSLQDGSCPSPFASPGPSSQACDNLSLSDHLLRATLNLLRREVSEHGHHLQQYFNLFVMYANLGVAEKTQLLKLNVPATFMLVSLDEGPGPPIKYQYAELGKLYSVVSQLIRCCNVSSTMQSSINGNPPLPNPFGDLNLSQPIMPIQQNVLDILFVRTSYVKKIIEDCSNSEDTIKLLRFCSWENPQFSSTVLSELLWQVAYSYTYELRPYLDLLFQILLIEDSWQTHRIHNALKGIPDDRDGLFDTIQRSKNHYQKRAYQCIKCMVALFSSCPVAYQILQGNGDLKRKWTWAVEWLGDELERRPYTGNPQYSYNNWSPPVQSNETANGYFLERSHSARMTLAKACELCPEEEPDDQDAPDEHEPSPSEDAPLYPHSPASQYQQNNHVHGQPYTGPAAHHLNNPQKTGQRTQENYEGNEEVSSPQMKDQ
UniProt P51784, sequence (P51784 whole entry): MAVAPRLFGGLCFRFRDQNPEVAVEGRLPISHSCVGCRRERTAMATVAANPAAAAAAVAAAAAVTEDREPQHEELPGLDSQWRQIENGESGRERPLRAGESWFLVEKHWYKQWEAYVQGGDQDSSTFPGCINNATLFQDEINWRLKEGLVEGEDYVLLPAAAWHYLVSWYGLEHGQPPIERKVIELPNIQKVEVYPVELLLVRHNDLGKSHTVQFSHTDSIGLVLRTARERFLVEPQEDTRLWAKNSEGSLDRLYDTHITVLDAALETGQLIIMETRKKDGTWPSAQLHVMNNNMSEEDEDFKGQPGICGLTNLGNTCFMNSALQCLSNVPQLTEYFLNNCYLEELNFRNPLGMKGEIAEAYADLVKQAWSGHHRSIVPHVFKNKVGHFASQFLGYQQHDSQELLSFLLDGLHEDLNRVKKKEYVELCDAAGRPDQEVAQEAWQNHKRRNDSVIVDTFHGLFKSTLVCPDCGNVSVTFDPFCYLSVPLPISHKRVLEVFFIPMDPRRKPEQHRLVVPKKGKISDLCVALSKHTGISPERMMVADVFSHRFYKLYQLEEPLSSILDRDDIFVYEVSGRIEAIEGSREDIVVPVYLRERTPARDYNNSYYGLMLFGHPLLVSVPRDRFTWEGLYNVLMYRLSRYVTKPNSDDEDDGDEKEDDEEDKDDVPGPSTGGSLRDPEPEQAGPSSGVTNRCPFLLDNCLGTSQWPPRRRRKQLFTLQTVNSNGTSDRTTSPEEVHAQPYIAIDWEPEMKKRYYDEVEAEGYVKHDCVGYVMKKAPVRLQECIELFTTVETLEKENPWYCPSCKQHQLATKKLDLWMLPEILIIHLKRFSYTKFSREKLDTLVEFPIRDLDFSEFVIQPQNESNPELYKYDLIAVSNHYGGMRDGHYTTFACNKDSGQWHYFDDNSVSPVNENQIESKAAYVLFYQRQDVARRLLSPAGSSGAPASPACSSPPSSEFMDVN
UniProt O00487, sequence (O00487 whole entry): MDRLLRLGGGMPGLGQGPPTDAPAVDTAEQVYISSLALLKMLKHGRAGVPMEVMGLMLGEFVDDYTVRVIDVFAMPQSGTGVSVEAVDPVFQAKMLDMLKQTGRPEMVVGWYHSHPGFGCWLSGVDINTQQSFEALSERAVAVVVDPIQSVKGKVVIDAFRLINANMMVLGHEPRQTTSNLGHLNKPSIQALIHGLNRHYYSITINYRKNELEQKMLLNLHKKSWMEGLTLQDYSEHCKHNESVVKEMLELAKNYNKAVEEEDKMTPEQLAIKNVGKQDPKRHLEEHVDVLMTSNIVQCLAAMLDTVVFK

Cc1cccc(N2CCC(NC(=O)CCl)C2=O)c1 (centres undefined)
inactive: USP9X -0.421 | UniProt O00487 0.133 | UniProt O00507 0.294 | UniProt P51784 -0.28 | UniProt Q5T2D3 -0.334 | UniProt Q8TE49 -0.961 | UniProt Q9P2H5 -0.395 | UniProt Q9UGI0 -0.883 | YOD1 -0.459

From the supplement of paper PMC11732987, “Enantioselective OTUD7B fragment discovery through chemoproteomics screening and high-throughput optimisation” (Communications Chemistry, 2025)
